Assay results: PubChem BioAssay (NCATS)
Records with an inconclusive call do not appear. A call without a number means that no potency is given here. The source made the active and inactive calls. Calls follow the shape of the dose curve; as a rule, active = well fitted inhibition curve with a large enough effect; inconclusive = small, poorly fitted or top-dose-only effect; inactive = flat fitted curve, though single readings scatter.

How the values were obtained:
Test in all cases: qHTS profiling for inhibitors of Plasmodium falciparum proliferation (AID 504749); also: nearly all actives have a fitted effect of over 60% in size
Details in all cases: P. falciparum in erythrocytes, SYBR Green DNA, 72 h; series mostly up to 28.7 µM
CP335 = test system: CP335
Summary of the method: (§1)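 Quantitative HTS: compounds pinned into medium, infected erythrocytes added (0.3% parasitemia, 2.5% hematocrit), 72 h culture at 37 C under 5% CO2. Saponin/Triton lysis with SYBR Green I, overnight RT, then fluorescence read.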

DFO2036 = test system: DFO2036
Summary of the method: as §1

DIV14 = test system: DIV14
Summary of the method: as §1

DIV17 = test system: DIV17
Summary of the method: as §1

DIV30 = test system: DIV30
Summary of the method: as §1

Dd2 = test system: Dd2
Summary of the method: as §1

ECU = test system: ECU
Summary of the method: as §1

FAB9 = test system: FAB9
Summary of the method: as §1

GB4 = test system: GB4
Summary of the method: as §1

HB3 = test system: HB3
Summary of the method: as §1

ICS = test system: ICS
Summary of the method: as §1

JCK = test system: JCK
Summary of the method: as §1

N140 = test system: N140
Summary of the method: as §1

P93_24 = test system: P93_24
Summary of the method: as §1

P94_40 = test system: P94_40
Summary of the method: as §1

PAD = test system: PAD
Summary of the method: as §1

PC15 = test system: PC15
Summary of the method: as §1

PC26 = test system: PC26
Summary of the method: as §1

PC49 = test system: PC49
Summary of the method: as §1

SC27B = test system: SC27B
Summary of the method: as §1
Potency is read from the fitted curve at half-maximal effect.

Compound | Potency (CP335) | Potency (DFO2036) | Potency (DIV14) | Potency (DIV17) | outcome (DIV30) | Potency (Dd2) | Potency (ECU) | outcome (FAB9) | Potency (GB4) | Potency (HB3) | Potency (ICS) | outcome (JCK) | Potency (N140) | Potency (P93_24) | Potency (P94_40) | Potency (PAD) | Potency (PC15) | Potency (PC26) | Potency (PC49) | Potency (SC27B)
CC(O)C(O)[C@H]1CNc2nc(N)[nH]c(=O)c2N1 (stereo partly specified) | inactive | inactive | inactive | inactive | inactive | inactive | inactive | inactive | inactive | inactive | inactive | inactive | inactive | inactive | inactive | inactive | inactive | inactive | inactive | inactive
CN1C2CCC1CC(OC(c1ccccc1)c1ccccc1)C2 (stereo unspecified) | – | – | 4.78 µM (active) | 3.01 µM (active) | – | – | – | inactive | – | inactive | 0.178 µM (active) | inactive | inactive | – | – | – | – | – | 2 µM (active) | inactive
CCCCCCCCCCCCCCCCCCOC[C@H](COP(=O)([O-])OCC[N+](C)(C)C)OC | inactive | inactive | inactive | inactive | inactive | inactive | inactive | inactive | inactive | inactive | inactive | inactive | inactive | inactive | inactive | inactive | inactive | – | inactive | inactive
CC(C)NC[C@H](O)COc1ccc(CC(N)=O)cc1 | inactive | inactive | inactive | inactive | inactive | inactive | inactive | inactive | inactive | inactive | inactive | inactive | inactive | – | inactive | inactive | inactive | inactive | inactive | inactive
CCCCCCCCCCCCCCC[C@H](O)[C@H](N)CO | inactive | inactive | inactive | inactive | inactive | – | inactive | inactive | inactive | inactive | – | inactive | inactive | inactive | inactive | inactive | inactive | inactive | inactive | inactive
c1ccc(C2CN3CCSC3=N2)cc1 (stereo unspecified) | 5.36 µM (active) | 6.31 µM (active) | 2.69 µM (active) | 3.01 µM (active) | – | 3.98 µM (active) | 8.91 µM (active) | – | 8.49 µM (active) | 3.16 µM (active) | 1.26 µM (active) | – | 3.98 µM (active) | 2.82 µM (active) | 3.55 µM (active) | 7.94 µM (active) | 2.82 µM (active) | 15.1 µM (active) | – | 10 µM (active)
